Holding throughout (experiment): DAPPL (digital affinity profiling via proximity ligation, sequencing); 10 mM Tris-HCl pH 7.5, 50 mM NaCl, 1 mM DTT, 4% glycerol, room temperature, 30 min; GST-TFs on glutathione beads, 16-mer random dsDNA library, 0.1% formaldehyde crosslink after washing; high values mean tight binding
The target of test [1] is T1, FEV (Homo sapiens, UniProt Q99581 1-238).
T1 sequence: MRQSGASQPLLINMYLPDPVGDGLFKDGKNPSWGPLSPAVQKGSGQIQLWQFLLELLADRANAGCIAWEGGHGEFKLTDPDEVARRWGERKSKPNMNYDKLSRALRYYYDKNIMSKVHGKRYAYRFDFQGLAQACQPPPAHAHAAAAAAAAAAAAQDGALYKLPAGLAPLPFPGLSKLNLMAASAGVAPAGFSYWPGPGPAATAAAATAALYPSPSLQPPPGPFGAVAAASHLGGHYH
The following applies: protein: recombinant; tags: N-terminal GST; dsDNA, one strand shown. The gist of the method: (§1)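 After expression in yeast as GST fusions, human transcription factors were bound to glutathione beads, DNA-barcoded and mixed with a tag-only sample. The pools were incubated with 200 nmole of a 16-mer random double-stranded DNA library in Tris/NaCl/DTT/glycerol buffer (30 min, room temperature), washed and crosslinked with 0.1% formaldehyde. Proximity ligation with BsaI/T4 ligase ran for 1 h at 37 °C, before PCR amplification and sequencing on an Illumina NextSeq500. Binding signal is a hexamer's read frequency for a factor divided by its frequency for the tag-only sample.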

The target of test [2] is ETV5 (Homo sapiens, UniProt P41161 1-510). The following applies: protein: recombinant; tags: N-terminal GST; dsDNA, one strand shown. The gist of the method:
as §1

The target of test [3] is HSF1 (Homo sapiens, UniProt Q00613 1-529). The following applies: protein: recombinant; tags: N-terminal GST; chain copies: 3; dsDNA, one strand shown. The gist of the method:
as §1

For test [4], the target named is T2, SPIC (Homo sapiens, UniProt Q8N5J4 1-248).
T2 sequence: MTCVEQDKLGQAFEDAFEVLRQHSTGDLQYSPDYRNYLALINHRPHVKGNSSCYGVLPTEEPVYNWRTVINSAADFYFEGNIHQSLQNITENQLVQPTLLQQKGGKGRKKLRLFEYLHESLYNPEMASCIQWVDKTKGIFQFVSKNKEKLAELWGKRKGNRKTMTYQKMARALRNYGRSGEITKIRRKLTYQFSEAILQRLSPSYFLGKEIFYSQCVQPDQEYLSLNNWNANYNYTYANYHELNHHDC
The following applies: protein: recombinant; tags: N-terminal GST; dsDNA, one strand shown. The essentials: as §1

In test [5] the target is ELF4 (Homo sapiens, UniProt Q99607 1-663). The following applies: protein: recombinant; tags: N-terminal GST; dsDNA, one strand shown. The gist of the method:
as §1

For test [6], the target named is T3, ELK4 (Homo sapiens, UniProt P28324-2 1-405).
T3 sequence: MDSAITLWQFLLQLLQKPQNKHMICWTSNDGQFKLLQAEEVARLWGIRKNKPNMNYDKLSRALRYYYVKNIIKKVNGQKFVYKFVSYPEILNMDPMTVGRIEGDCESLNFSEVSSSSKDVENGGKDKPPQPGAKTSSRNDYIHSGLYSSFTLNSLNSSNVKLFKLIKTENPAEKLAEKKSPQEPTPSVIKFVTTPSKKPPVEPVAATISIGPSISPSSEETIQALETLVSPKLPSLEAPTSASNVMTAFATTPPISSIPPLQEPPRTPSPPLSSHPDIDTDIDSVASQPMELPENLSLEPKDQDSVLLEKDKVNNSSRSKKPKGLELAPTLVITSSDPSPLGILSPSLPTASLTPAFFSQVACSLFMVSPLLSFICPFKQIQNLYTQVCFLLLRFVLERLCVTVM
The following applies: protein: recombinant; tags: N-terminal GST; dsDNA, one strand shown. The gist of the method: as §1

Test [7] concerns the target T4, ETV2 (Homo sapiens, UniProt O00321 1-342).
T4 sequence: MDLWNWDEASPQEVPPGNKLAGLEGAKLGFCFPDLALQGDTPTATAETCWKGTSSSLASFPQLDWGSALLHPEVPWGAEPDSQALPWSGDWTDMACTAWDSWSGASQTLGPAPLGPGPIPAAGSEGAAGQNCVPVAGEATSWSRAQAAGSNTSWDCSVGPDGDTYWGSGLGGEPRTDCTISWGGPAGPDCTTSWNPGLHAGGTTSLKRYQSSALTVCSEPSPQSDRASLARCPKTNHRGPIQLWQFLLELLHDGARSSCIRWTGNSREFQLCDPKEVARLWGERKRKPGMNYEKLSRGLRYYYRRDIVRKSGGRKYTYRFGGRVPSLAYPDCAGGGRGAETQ
The following applies: protein: recombinant; tags: N-terminal GST; dsDNA, one strand shown. The gist of the method: as §1

The target of test [8] is T5, ELF3 (Homo sapiens, UniProt P78545 1-371).
T5 sequence: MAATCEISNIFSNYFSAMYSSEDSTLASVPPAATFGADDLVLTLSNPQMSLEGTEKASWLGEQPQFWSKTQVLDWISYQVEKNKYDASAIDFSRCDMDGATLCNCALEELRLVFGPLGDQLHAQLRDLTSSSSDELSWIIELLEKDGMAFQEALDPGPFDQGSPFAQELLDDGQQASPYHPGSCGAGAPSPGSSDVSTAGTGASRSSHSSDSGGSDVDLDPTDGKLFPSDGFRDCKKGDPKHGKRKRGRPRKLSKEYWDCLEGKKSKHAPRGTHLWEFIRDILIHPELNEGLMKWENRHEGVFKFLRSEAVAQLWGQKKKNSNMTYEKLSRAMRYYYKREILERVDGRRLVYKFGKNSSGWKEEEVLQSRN
The following applies: protein: recombinant; tags: N-terminal GST; dsDNA, one strand shown. The gist of the method: as §1

For test [9], the target named is CRX (Homo sapiens, UniProt O43186 1-299). The following applies: protein: recombinant; tags: N-terminal GST; dsDNA, one strand shown. The essentials: as §1
CRX, sequence (O43186 whole entry): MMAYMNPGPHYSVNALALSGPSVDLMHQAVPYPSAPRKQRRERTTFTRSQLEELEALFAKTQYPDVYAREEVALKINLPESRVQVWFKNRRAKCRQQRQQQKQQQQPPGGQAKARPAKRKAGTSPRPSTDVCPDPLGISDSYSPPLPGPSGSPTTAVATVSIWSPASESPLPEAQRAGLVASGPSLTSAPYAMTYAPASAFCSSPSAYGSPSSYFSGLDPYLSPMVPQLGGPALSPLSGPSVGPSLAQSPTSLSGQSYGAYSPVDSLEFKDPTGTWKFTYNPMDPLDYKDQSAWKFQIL
Test [10] has as its target ETV1 (Homo sapiens, UniProt P50549 1-477). The following applies: protein: recombinant; tags: N-terminal GST; dsDNA, one strand shown. The gist of the method:
as §1

Test [11] concerns the target T6, ERF (Homo sapiens, UniProt P50548 1-548).
T6 sequence: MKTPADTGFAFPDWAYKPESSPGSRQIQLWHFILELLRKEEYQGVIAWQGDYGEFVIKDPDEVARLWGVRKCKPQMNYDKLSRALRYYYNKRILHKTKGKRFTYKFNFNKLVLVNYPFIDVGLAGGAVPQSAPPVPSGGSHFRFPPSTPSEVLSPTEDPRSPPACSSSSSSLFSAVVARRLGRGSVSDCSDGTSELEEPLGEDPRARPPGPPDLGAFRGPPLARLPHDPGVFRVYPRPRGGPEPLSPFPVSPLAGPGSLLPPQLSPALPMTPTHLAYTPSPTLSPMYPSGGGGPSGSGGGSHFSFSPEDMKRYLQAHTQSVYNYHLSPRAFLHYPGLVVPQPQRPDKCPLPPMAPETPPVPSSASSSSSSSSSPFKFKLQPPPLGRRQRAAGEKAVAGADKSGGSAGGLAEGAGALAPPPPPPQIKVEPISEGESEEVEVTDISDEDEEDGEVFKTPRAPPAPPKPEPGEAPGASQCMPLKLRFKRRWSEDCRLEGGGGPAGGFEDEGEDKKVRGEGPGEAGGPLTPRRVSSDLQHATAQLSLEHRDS
The following applies: protein: recombinant; tags: N-terminal GST; dsDNA, one strand shown. The essentials: as §1

The target in test [12] is T7, ETV3L (Homo sapiens, UniProt Q6ZN32 1-361).
T7 sequence: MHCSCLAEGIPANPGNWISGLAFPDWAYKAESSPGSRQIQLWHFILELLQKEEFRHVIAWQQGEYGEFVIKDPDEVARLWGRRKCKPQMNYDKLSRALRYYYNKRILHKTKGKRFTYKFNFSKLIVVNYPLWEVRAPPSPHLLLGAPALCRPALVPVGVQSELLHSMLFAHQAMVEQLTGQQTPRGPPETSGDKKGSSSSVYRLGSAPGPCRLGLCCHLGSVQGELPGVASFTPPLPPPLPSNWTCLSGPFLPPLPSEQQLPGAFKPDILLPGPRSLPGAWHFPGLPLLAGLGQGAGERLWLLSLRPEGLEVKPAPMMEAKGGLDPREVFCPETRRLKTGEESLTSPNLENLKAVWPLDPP
The following applies: protein: recombinant; tags: N-terminal GST; dsDNA, one strand shown. The essentials: as §1

The target of test [13] is T8, ETS2 (Homo sapiens, UniProt P15036 1-469).
T8 sequence: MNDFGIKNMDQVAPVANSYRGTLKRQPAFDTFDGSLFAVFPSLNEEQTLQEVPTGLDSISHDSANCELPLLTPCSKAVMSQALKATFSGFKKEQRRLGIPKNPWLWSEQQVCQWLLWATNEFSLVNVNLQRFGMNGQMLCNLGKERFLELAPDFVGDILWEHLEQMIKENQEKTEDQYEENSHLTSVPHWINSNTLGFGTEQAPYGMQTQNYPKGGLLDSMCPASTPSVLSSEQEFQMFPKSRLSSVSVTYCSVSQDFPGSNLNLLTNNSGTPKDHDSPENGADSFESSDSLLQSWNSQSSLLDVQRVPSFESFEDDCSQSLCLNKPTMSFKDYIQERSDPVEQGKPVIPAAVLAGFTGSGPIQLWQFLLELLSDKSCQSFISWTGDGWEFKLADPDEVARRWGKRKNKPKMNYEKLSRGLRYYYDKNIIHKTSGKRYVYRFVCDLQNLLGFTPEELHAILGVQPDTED
The following applies: protein: recombinant; tags: N-terminal GST; dsDNA, one strand shown. The gist of the method:
as §1

The target in test [14] is T9, SPDEF (Homo sapiens, UniProt O95238 1-335).
T9 sequence: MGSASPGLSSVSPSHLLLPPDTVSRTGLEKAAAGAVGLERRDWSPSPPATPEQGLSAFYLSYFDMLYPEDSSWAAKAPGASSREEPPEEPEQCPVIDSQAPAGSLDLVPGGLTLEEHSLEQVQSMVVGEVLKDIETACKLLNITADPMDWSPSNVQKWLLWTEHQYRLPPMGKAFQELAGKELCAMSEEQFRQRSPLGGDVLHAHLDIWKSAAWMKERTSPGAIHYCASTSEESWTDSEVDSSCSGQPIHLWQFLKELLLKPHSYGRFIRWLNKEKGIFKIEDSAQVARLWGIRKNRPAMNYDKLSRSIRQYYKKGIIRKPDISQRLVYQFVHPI
The following applies: protein: recombinant; tags: N-terminal GST; dsDNA, one strand shown. The gist of the method:
as §1

The target of test [15] is T10, ETV7 (Homo sapiens, UniProt Q9Y603 1-341).
T10 sequence: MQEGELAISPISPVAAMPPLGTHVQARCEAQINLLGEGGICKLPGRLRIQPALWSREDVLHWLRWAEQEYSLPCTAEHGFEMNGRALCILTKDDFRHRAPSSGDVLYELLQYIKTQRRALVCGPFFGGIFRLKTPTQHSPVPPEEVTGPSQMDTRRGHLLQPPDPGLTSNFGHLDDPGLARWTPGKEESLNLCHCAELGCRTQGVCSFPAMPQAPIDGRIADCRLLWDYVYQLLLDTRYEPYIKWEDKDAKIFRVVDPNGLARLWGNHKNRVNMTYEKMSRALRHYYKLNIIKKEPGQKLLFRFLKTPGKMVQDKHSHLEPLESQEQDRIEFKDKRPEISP
The following applies: protein: recombinant; tags: N-terminal GST; dsDNA, one strand shown. The gist of the method: as §1

Test [16] addresses T11, ELF5 (Homo sapiens, UniProt Q9UKW6-2 1-255).
T11 sequence: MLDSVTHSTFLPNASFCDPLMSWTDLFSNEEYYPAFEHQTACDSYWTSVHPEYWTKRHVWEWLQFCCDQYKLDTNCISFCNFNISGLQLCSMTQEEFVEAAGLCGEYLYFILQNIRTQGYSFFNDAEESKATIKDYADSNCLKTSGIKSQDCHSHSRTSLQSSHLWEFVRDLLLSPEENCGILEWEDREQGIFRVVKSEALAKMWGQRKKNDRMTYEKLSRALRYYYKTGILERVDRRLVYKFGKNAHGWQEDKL
The following applies: protein: recombinant; tags: N-terminal GST; dsDNA, one strand shown. The essentials:
as §1

The target of test [17] is T12, ETV3 (Homo sapiens, UniProt P41162-2 1-143).
T12 sequence: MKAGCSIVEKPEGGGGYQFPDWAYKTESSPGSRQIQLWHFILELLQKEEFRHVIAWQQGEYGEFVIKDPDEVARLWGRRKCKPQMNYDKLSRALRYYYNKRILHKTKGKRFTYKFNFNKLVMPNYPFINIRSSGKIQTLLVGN
The following applies: protein: recombinant; tags: N-terminal GST; dsDNA, one strand shown. The essentials: as §1

Test [18] deals with ETV6 (Homo sapiens, UniProt P41212 1-452). The following applies: protein: recombinant; tags: N-terminal GST; dsDNA, one strand shown. The gist of the method: as §1
ETV6, sequence (P41212 whole entry): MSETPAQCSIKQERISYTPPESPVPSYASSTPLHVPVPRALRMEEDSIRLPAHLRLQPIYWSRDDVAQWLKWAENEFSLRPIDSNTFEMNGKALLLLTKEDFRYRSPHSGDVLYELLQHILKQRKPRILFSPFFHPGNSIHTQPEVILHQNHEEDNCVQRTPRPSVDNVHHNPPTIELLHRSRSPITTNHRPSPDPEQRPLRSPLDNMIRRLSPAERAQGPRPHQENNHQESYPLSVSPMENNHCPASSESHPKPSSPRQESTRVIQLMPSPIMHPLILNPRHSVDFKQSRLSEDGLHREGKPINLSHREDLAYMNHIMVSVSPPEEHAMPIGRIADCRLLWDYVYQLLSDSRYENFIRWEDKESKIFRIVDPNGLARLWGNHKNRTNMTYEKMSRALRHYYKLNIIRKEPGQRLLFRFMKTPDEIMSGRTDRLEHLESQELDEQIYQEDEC

Here are results for one sequence from publication PMC7862700, “An all-to-all approach to the identification of sequence-specific readers for epigenetic DNA modifications on cytosine”.

ETV5, sequence (P41161 whole entry): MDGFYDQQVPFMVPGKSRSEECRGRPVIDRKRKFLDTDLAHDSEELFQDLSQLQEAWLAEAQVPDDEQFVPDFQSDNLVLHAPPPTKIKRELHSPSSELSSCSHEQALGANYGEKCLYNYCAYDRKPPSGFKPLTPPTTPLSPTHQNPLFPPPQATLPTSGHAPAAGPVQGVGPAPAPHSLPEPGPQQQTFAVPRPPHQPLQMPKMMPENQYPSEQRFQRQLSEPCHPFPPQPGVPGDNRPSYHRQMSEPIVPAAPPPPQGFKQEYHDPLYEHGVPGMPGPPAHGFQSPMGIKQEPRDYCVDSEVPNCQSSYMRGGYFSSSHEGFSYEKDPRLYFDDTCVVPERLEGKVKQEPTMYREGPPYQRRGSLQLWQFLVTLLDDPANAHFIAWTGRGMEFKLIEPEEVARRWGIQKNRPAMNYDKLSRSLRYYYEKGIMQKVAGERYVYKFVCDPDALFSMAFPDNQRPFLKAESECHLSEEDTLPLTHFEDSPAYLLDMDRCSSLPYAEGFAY
ETV1, sequence (P50549 whole entry): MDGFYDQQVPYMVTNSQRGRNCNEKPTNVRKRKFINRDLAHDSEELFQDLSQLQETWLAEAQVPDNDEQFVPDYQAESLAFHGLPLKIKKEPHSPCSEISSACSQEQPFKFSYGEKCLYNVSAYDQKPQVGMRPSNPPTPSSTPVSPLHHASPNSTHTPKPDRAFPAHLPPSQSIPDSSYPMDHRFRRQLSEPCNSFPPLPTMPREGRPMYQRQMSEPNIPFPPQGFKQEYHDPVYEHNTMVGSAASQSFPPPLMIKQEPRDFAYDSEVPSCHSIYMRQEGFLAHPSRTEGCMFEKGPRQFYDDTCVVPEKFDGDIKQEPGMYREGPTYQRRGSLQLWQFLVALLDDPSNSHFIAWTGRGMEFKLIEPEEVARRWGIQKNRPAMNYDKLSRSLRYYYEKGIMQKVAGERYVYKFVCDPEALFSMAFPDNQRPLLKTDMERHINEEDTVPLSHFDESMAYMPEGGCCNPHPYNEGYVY
ELF4, sequence (Q99607 whole entry): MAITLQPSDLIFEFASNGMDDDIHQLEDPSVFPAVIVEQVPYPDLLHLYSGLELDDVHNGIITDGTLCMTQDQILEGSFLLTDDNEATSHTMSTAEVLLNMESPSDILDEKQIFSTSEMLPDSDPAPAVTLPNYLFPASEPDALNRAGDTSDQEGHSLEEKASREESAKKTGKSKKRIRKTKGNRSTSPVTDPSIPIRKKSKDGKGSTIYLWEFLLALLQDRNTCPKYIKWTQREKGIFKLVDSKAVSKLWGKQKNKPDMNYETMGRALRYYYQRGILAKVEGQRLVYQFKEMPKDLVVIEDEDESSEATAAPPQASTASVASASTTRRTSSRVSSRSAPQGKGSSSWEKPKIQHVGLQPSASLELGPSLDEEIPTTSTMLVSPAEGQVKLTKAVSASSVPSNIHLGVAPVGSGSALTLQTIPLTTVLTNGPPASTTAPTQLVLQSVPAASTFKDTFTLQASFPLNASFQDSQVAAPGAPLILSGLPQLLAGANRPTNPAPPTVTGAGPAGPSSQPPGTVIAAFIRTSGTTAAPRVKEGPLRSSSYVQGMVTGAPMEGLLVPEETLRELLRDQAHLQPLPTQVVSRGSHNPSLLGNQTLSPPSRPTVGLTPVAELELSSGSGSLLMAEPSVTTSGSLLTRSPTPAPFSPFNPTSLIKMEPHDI
HSF1, sequence (Q00613 whole entry): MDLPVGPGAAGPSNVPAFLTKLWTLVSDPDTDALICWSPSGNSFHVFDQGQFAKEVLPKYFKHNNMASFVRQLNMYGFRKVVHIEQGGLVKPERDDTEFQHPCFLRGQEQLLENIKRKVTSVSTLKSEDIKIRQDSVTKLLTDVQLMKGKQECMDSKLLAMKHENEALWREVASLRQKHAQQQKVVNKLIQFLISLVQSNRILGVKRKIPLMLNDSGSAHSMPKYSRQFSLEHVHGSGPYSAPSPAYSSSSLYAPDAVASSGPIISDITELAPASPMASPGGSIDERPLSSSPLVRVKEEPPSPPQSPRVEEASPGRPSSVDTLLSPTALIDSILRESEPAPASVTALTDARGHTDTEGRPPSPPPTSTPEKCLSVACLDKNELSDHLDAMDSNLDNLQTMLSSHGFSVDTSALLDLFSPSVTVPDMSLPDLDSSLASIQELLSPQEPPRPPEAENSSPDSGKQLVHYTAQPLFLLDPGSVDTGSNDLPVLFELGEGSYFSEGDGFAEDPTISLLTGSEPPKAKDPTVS

In the case of ATAAAA, the binding signal is 1.15 fold enrichment (6-mer frequency, TF over GST control) in [1]; 1.12 fold enrichment (6-mer frequency, TF over GST control) in [2]; 1.31 fold enrichment (6-mer frequency, TF over GST control) in [3]; 1.02 fold enrichment (6-mer frequency, TF over GST control) in test [4]; 1.2 fold enrichment (6-mer frequency, TF over GST control) in test [5]; 1.17 fold enrichment (6-mer frequency, TF over GST control) in test [6]. Further, the binding signal is 1.2 fold enrichment (6-mer frequency, TF over GST control) in [7]; 1.2 fold enrichment (6-mer frequency, TF over GST control) in test [8]; 1.43 fold enrichment (6-mer frequency, TF over GST control) in test [9]; 1.16 fold enrichment (6-mer frequency, TF over GST control) in test [10]; 1.13 fold enrichment (6-mer frequency, TF over GST control) in test [11]; 1.15 fold enrichment (6-mer frequency, TF over GST control) in test [12]. Further, the binding signal is 1.17 fold enrichment (6-mer frequency, TF over GST control) in [13]; 1.12 fold enrichment (6-mer frequency, TF over GST control) in test [14]; 1.1 fold enrichment (6-mer frequency, TF over GST control) in [15]; 1.11 fold enrichment (6-mer frequency, TF over GST control) in test [16]; 1.15 fold enrichment (6-mer frequency, TF over GST control) in [17]; 1.16 fold enrichment (6-mer frequency, TF over GST control) in test [18].
